Unmarked numbers belong to inactive results. Records with an inconclusive call do not appear. The list shows a part of the results. Entries that show only a call come without a potency. Activity calls are given as the source filed them. Unless noted, the call rests on the fitted dose curve; in most records, active means well fitted curve in the direction sought with a large enough effect; inconclusive means small, poorly fitted or top-dose-only effect, or another doubt; inactive means no such curve, though single readings can be large; an effect the other way counts as inactive or inconclusive.
What was measured:
[1] = qHTS Assay for Inhibitors of Fructose-1,6-bisphosphate Aldolase from Giardia Lamblia: Giardia lamblia growth inhibition (AID 2785); further: nearly all actives have a fitted effect of over 70% in size
How it was run: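 G. lamblia WB trophozoites (100 cells/well) were grown with compound at 37C for 48 h in modified TYI-S-33 medium, pH 7.0. Growth was measured by ATPlite luminescence after 20 min at room temperature.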

[2] = qHTS Assay for Inhibitors of Fructose-1,6-bisphosphate Aldolase from Giardia Lamblia: Mammalian cellular toxicity (AID 2786);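 further: compound exposure lasted 48 h before reading; nearly all actives have a fitted effect of over 60% in size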
How it was run: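 CHO cells seeded at 250 cells/well with pin-tool-added compound, incubated 48 h at 37 °C, 5% CO2. Viability read as ATP content by ATPlite luminescence after 20 min.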

[3] = target: Fructose-bisphosphate aldolase (Giardia intestinalis (strain ATCC 50803 / WB clone C6)) (UniProt A8B2U2); assay: qHTS Assay for Inhibitors of Fructose-1,6-bisphosphate Aldolase from Giardia Lamblia: Primary screen confirmation (AID 2787);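 further: aldolase product measured through coupled diaphorase step turning resazurin into fluorescent resorufin; series mostly up to about 58 µM; nearly all actives have a fitted effect of over 45% in size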
How it was run: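 Confirmation of primary hits by qHTS up to 57.5 uM final compound. Enzyme at 40 nM with 30 uM ZnCl2, 10 min RT pre-incubation, then substrate/coupling/resorufin-forming detection mix for 20 min before fluorescence read at 525/598 nm.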

[4] = target: Fructose-bisphosphate aldolase A (Oryctolagus cuniculus) (UniProt P00883); assay: qHTS Assay for Inhibitors of Fructose-1,6-bisphosphate Aldolase from Giardia Lamblia: Rabbit FBPA Selectivity (AID 2794); further: nearly all actives have a fitted effect of over 60% in size
How it was run: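 Rabbit Class I FBPA selectivity counterscreen, 1536-well qHTS: compounds at up to 57.5 uM final preincubated 10 min RT with coupling enzyme reagent, then substrate plus coupled enzymes and AmpLite Red added; 20 min RT, fluorescence read at 525/598 nm.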

[5] = qHTS Assay for Inhibitors of Fructose-1,6-bisphosphate Aldolase from Giardia Lamblia: Coupling assay counterscreen confirmation (AID 2795); further: nearly all actives have a fitted effect of over 55% in size
How it was run: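 Setup: coupling enzyme reagent, compound pin-transferred to up to 57.5 uM final. Incubation: 10 min RT, then substrate + AmpLite Red for 20 min RT. Detection: fluorescence 525/598 nm.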

[6] = test system: HIV-1 nucleocapsid protein NCp7 (binding to TG oligonucleotide); assay: HIV Nucleocapsid (AID 346; call rule not given here;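 further: potency means the concentration at half of the fitted maximal effect; potency is for inhibitors that block NC binding and lower polarization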); details: HIV-1 NC / fluorescein-TGTGTGTG probe, fluorescence polarization
How it was run: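 HIV-1 NC (100 nM) binding to fluorescein-labelled ssDNA TG4xF (10 nM) in Hepes pH 7.5, 250mM NaCl, 1uM ZnCl2, TCEP and 2-mercaptoethanol; compounds pin-transferred, 1 hr room temperature, fluorescence polarization read on CCD imager.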

[7] = target: Bile acid receptor (Homo sapiens) (UniProt Q96RI1); assay: qHTS assay for small molecule antagonists of farnesoid X receptor signaling (AID 588526; calls by dose curve)
How it was run: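 Antagonist mode: titrated compounds tested against chenodeoxycholic acid stimulation (normalized to 50 uM CDCA and DMSO) in GeneBLAzer HEK293T cells for 16 h. Beta-lactamase read by CCF4 fluorescence; IC50 from Hill fits.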

[8] = target: Estrogen receptor (Homo sapiens) (UniProt P03372); assay: qHTS assay for small molecule antagonists of estrogen receptor alpha signaling (AID 588513; active means well fitted curve in the direction sought with a large enough effect in the signal ratio, with a control signal flat, not every such curve was filed as active; the % refers to the signal ratio)
How it was run: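 ER-alpha-UAS-bla GripTite HEK 293 cells in medium with 2% charcoal/dextran-treated FBS were preincubated 4 h at 37 C, dosed with compound (1:2 titration), stimulated with 0.5nM 17-beta-estradiol for 18 h, then read by CCF4 beta-lactamase fluorescence.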

[9] = target: Androgen receptor (Homo sapiens) (UniProt P10275); assay: qHTS assay for small molecule agonists of androgen receptor signaling (AID 588515; active means well fitted curve in the direction sought with a large enough effect in the signal ratio, with a control signal flat; the % refers to the signal ratio); details: AR-UAS-bla HEK293, beta-lactamase ratio, agonist 16 h; active compounds read high
How it was run: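 EC50 and efficacy came from Hill fits of titrations (up to 92 uM) normalized to 30 nM R1881 as 100% and DMSO as 0%. Compound exposure was 16 h at 37 C on AR-UAS-bla HEK293 cells, with a 405/460/530 nm CCF4 fluorescence read.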

[10] = qHTS assay to identify small molecules that stimulate interleukin-8 (IL-8) secretion (AID 651758; active means well fitted activation curve with a large enough effect in the signal ratio; the % refers to the signal ratio; further: potency means the concentration at half of the fitted maximal effect)
How it was run: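 THP-1 cells (2000/well) exposed to compound 16 h at 37 C; secreted IL-8 then detected by HTRF with cryptate- and XL665-labelled anti-IL-8 antibody pair after 1-3 h at room temperature.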

[11] = Counterscreen for APE1 Inhibitors: Fluorescent Dye Displacement Assay (AID 2564);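 further: loss of thiazole orange fluorescence as the dye is displaced from duplex DNA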; further: potency means the concentration at half of the fitted maximal effect
How it was run: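 Thiazole Orange displacement from dsDNA: 250 nM ThO with 50 nM TAMRA-labelled abasic-site (tetrahydrofuran) duplex in 50 mM Tris-HCl pH7.5, 50mM NaCl, 2 mM MgCl2, 0.01% Tween-20. Loss of endpoint fluorescence (ex 480 nm, em 540 nm) flags DNA binders.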

[12] = target: Endonuclease 4 (Escherichia coli (strain K12)) (UniProt P0A6C1); assay: Counterscreen for APE1 Inhibitors: qHTS Assay for Inhibitors of Endonuclease IV (AID 2565)
How it was run: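 Cleavage of a quenched abasic-site DNA duplex (50 nM, 5'-TAMRA, 3'-BHQ-2) by 2 nM enzyme is followed as fluorescence increase. Compounds are preincubated with enzyme 15 min at room temperature before substrate addition.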

[13] = target: DNA repair nuclease/redox regulator APEX1 (Homo sapiens) (UniProt P27695); assay: Confirmation qHTS Assay for Inhibitors of the Human Apurinic/apyrimidinic Endonuclease 1 (APE1) (AID 2572); details: purified APE1, fluorogenic abasic-site DNA cleavage; further: potency means the concentration at half of the fitted maximal effect; nearly all actives have a fitted effect of over 30% in size
How it was run: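 Readout: kinetic fluorescence (Ex 525, Em 598 nm) from APE1 incision of a 5'-TAMRA, 3'-BHQ-2 duplex containing a THF abasic site at 50 nM final. Compound preincubation 15 min, room temperature.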

[14] = target: DNA repair nuclease/redox regulator APEX1 (Homo sapiens) (UniProt P27695); assay: qHTS FP-Based Assay for Inhibitors of the Human Apurinic/apyrimidinic Endonuclease 1 (APE1) (AID 2573)
From the text: The apurinic/apyrimidinic endonuclease APE1 is the primary mammalian enzyme responsible for the removal of abasic (or AP) sites in DNA and functions centrally in the base excision DNA repair (BER) pathway. […] Thus, targeting APE1 could improve the efficacy of current treatment paradigms by promoting selective sensitization or protection of diseased and normal cells, respectively.
In order to gain insight into the mode of action of confirmed APE1 inhibitors, we implemented a miniaturized fluorescence polarization assay designed to report on compounds which competitively displace ds-DNA substrate. The fluorescence polarization assay has been implemented in 384- and 1536-well format for binding of TAMRA-labeled double-stranded DNA probe not containing a quencher. The binding of protein to DNA is inhibited by ATA, a general inhibitor of APE1 activity.
See also related primary fluorogenic assay (AID 2517). […]
Three uL of enzyme were dispensed to 1536-well Greiner black solid bottom plates. […] The plates were immediately transferred into ViewLux High-throughput CCD imager (Perkin-Elmer) in order to measure the reaction progress in kinetic mode (three reads every 60 seconds) using 525 nm excitation and 598 nm emission fluorescence protocol. The fluorescence intensity difference between the third and the first time points was used to compute reaction progress.

[15] = target: Cytochrome P450 3A4 (Homo sapiens) (UniProt P08684); assay: qHTS Assay for Activators of Cytochrome P450 3A4 (AID 885); further: nearly all actives have a fitted effect of over 65% in size
How it was run: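 20nM CYP3A4 + 25uM Luciferin-PPXE (=KM), 200mM KPO4; cpd 10 min RT; NADPH regen, 60 min RT; stop w/ detection buffer, 20 min; luminescence. Normalized to 57 uM ketoconazole.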

Fructose-bisphosphate aldolase (Giardia intestinalis (strain ATCC 50803 / WB clone C6)), sequence (A8B2U2 whole entry, looked up): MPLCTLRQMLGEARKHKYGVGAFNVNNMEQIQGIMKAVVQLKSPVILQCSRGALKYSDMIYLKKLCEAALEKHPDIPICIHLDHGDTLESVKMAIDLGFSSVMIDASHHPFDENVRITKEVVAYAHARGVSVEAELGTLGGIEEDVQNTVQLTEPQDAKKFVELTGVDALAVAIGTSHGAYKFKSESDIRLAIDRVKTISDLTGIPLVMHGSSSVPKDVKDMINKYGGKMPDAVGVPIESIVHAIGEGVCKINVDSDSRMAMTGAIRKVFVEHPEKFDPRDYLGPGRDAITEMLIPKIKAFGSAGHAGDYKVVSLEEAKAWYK
DNA repair nuclease/redox regulator APEX1 (Homo sapiens), sequence (P27695 whole entry, looked up): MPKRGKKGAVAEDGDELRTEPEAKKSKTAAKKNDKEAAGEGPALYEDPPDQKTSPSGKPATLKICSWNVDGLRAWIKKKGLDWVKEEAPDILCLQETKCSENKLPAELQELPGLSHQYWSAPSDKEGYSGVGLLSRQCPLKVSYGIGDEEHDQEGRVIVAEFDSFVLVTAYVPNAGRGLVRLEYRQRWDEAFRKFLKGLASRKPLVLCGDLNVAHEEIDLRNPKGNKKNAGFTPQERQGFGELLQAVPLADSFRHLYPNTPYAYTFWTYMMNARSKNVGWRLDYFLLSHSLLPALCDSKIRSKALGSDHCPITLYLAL
Fructose-bisphosphate aldolase A (Oryctolagus cuniculus), sequence (P00883 whole entry, looked up): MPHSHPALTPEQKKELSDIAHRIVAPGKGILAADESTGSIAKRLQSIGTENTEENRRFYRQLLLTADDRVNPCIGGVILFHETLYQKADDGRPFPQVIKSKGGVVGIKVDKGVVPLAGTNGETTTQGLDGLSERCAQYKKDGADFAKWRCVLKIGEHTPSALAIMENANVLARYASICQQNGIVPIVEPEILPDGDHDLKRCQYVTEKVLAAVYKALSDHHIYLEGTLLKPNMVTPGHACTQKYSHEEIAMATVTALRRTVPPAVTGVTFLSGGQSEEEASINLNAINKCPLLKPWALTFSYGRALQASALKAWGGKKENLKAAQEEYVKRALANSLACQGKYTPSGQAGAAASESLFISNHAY
Cytochrome P450 3A4 (Homo sapiens), sequence (P08684 whole entry, looked up): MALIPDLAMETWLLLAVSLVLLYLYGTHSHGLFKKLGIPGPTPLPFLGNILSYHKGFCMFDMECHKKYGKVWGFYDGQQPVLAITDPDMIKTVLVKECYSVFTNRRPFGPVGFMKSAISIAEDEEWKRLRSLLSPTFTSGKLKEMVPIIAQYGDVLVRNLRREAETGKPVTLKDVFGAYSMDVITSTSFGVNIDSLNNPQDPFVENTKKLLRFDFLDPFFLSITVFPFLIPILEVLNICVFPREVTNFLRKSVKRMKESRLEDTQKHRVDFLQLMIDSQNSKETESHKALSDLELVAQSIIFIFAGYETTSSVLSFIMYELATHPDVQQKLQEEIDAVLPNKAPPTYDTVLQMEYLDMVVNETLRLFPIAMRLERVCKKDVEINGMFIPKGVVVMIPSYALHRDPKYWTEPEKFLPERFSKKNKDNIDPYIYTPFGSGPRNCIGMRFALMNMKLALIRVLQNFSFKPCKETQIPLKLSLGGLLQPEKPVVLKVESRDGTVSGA
Estrogen receptor (Homo sapiens), sequence (P03372 whole entry, looked up): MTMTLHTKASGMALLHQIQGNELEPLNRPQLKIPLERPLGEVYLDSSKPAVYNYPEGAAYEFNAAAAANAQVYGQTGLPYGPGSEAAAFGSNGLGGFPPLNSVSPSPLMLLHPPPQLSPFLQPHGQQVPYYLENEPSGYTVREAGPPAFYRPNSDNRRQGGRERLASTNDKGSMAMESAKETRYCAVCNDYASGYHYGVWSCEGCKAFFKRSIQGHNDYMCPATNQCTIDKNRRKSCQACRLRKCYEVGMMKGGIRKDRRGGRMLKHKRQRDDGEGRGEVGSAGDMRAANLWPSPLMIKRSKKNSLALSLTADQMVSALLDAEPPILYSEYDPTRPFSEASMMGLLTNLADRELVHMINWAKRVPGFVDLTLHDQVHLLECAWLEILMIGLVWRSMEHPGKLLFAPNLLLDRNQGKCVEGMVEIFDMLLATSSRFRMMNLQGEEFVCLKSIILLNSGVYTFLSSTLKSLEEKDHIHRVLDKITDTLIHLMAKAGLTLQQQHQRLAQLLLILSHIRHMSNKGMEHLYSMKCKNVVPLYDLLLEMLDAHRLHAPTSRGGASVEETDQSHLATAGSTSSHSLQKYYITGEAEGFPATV
Bile acid receptor (Homo sapiens), sequence (Q96RI1 whole entry, looked up): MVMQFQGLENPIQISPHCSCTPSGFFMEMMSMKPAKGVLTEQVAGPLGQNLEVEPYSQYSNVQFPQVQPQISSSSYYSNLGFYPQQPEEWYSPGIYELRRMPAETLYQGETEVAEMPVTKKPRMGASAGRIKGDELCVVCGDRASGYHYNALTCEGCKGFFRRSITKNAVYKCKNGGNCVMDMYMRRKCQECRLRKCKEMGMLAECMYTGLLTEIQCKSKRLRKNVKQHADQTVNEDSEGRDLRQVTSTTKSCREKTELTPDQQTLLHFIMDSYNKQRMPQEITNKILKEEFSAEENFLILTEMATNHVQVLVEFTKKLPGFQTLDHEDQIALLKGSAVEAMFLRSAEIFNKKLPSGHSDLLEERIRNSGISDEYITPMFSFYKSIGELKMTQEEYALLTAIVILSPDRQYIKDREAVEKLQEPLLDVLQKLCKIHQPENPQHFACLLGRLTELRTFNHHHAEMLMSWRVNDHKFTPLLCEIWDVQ
Androgen receptor (Homo sapiens), sequence (P10275 whole entry, looked up): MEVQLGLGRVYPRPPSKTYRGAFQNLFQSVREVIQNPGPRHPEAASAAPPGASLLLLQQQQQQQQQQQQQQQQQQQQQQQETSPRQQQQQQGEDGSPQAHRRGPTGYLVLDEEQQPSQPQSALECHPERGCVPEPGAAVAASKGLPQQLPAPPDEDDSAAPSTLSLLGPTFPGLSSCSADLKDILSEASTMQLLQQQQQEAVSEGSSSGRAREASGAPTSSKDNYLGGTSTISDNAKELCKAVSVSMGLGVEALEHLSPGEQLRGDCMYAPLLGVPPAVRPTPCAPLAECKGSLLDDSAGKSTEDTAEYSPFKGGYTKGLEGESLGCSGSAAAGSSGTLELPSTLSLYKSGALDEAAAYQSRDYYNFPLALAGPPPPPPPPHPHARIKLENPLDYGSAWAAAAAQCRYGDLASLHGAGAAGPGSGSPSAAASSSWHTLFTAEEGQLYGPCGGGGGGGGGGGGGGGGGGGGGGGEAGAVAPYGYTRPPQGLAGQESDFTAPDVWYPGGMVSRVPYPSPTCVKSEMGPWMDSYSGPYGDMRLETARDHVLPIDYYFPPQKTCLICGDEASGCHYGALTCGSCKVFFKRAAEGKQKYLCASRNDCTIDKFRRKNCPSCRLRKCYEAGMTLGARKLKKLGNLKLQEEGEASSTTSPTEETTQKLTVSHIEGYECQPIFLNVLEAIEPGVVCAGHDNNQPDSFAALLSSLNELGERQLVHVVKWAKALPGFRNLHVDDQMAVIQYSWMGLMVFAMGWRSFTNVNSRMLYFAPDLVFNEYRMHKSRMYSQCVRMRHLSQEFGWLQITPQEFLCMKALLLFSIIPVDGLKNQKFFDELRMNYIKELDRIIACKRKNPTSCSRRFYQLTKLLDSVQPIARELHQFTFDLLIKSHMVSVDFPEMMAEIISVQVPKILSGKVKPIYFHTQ

## O=C(NC(=S)N1C[C@H]2C[C@H](C1)c1cccc(=O)n1C2)c1ccc(F)cc1
[1]
  outcome: inactive
[2]
  outcome: inactive
[3]
  outcome: inactive
[4]
  outcome: inactive
[5]
  outcome: inactive

## COCCNc1cc(-c2c(C)noc2C)ncn1
[6]
  Potency: > 20 µM

## CN(C)c1ccc(N=Nc2ccccc2)cc1
[7]
  outcome: inactive

## Cc1cnc(CNc2ncnc3ccc(-c4ccccc4C(F)(F)F)cc23)cn1
[6]
  Potency: > 20 µM

## O=c1cnc2cnc(N3CCNCC3)nc2n1Cc1ccc(F)cc1
[6]
  Potency: > 20 µM

## CN(Cc1ccco1)c1ccnc(-c2cccnc2)n1
[6]
  Potency: > 20 µM

## O=c1c(CCc2ccccc2)nc2cnc(N3CCOCC3)nc2n1C[C@H]1CCCO1
[6]
  Potency: > 20 µM

## CC(C)NC(=O)N1CC[C@@]2(CCCN(C(=O)c3ccncc3)C2)C1
[6]
  Potency: > 20 µM

## COc1ccc(CNCCc2c[nH]c3ccccc23)cc1OC
[1]
  activity change, negative = inhibition: 0.258% [at 10.4 µM]
[2]
  outcome: inactive
[3]
  outcome: inactive
[4]
  outcome: inactive
[5]
  outcome: inactive

## CS(=O)(=O)N1CCC2(CCCN(Cc3cc(C(F)(F)F)cc(C(F)(F)F)c3)C2)CC1
[6]
  Potency: > 20 µM

## BrCC(Br)(Br)Br
[8]
  Potency: inactive
[9]
  activation: 1.19%
[10]
  Potency: 42.2 µM (active)

## CC(C)NC(=O)N1CC2(CCN(C(=O)c3ccncc3)CC2)C1
[6]
  Potency: > 20 µM

## Cc1c(C(=O)O)cccc1-n1c(C)cc(/C=C2\C(=O)NC(=O)N(c3ccc4c(c3)OCO4)C2=O)c1C
[11]
  Potency: inactive
[12]
  Potency: inactive
[13]
  Potency: 12.6 µM (active)
[14]
  outcome: inactive

## CCCCC(=O)N/N=C/c1c(O)n(-c2ccccc2)c(=O)[nH]c1=O
[1]
  outcome: inactive
[2]
  outcome: inactive
[3]
  outcome: inactive
[4]
  outcome: inactive
[5]
  outcome: inactive

## COc1ccccc1CNc1ccnc(-c2ccc(C(=O)N(C)C)cc2)n1
[6]
  Potency: > 20 µM

## Oc1cc(Cl)c(Cl)c(Cl)c1Cl
[15]
  Potency: inactive

## O=C(OCC1O[C@@H](OC(=O)c2cc(O)c(O)c(O)c2)[C@@H](OC(=O)c2cc(O)c(O)c(O)c2)[C@@H](OC(=O)c2cc(O)c(O)c(O)c2)[C@@H]1OC(=O)c1cc(O)c(O)c(O)c1)c1cc(O)c(O)c(O)c1 (stereo partly specified)
[11]
  Potency: 3.98 µM (active)
[13]
  Potency: 0.0063 µM (active)

## N#C/C=C/C#N
[8]
  Potency: inactive

## COc1ccccc1CN1CCN(C(=O)Cc2ccccc2)CC1
[1]
  outcome: inactive
[2]
  outcome: inactive
[3]
  outcome: inactive
[4]
  outcome: inactive
[5]
  outcome: inactive

## Nc1ccc(-c2ccc(N)c(Cl)c2)cc1Cl
[15]
  Potency: inactive

## c1ccc(CNc2ncncc2-c2cccnc2)cc1
[6]
  Potency: > 20 µM

## Cc1cccc(CNc2ccnc(-c3ccc(N(C)C)cc3)n2)c1
[6]
  Potency: > 20 µM

## COc1ccccc1CN1CCC2(CCNCC2)CC1
[6]
  Potency: > 20 µM

## COC(=O)N1CCC[C@@]2(CCN(c3ccccn3)C2)C1
[6]
  Potency: > 20 µM

Reference: PubChem BioAssay (NCATS)
